Results as given in PubChem BioAssay (EPA / NIEHS).
Activity calls are given as the source filed them. Rule for the calls: active = hit-call score of the fitted dose curve at least 0.9, where 1 is the maximum; inactive = score below 0.9.

Experiment: ATG_M_32_CIS: Attagene CIS-FACTORIAL HepG2 Assay for M32 Transcription Factor (Internal Marker) (AID 2282949);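 note: background control marker of the multiplexed CIS panel rather than a real target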
Conditions: HepG2 Attagene cis-factorial M32 reporter, mRNA; actives raise or lower the signal
Protocol: ATG_CIS is a cell-based, multiplexed-readout assay that uses HepG2, a human liver cell line, with measurements taken at 24 hours after chemical dosing in a 24-well plate.ATG_M_32_CIS is one of 52 assay component(s) measured or calculated from the ATG_CIS assay. It is designed to make measurements of mRNA induction, a form of inducible reporter, as detected with fluorescence intensity signals by Reverse transcription polymerase chain reaction (RT-PCR) and Capillary electrophoresis technology.Data from the assay component ATG_M_32_CIS was analyzed into 1 assay endpoint. This assay endpoint, ATG_M_32_CIS, was analyzed with bidirectional fitting relative to DMSO as the negative control and baseline of activity. Using a type of inducible reporter, measures of mRNA for gain or loss-of-signal activity can be used to understand the background control at the transcription factor-level as they relate to the gene . Furthermore, this assay endpoint can be referred to as a secondary readout, because this assay has produced multiple assay endpoints where this one serves a background control function. To generalize the intended target to other relatable targets, this assay endpoint is annotated to the background measurement intended target family, where the subfamily is internal marker.
Human liver HepG2 cells are transiently transfected with multiple reporter transcription units (MRTUs) in 6-well plates using FuGene 6 reagent (Roche; 3 ml FuGene/1 mg DNA). The MRTU constructs are regulated by a cis-regulating element (promoter). […] A major difference between the CIS and TRANS system is that in CIS activities of endogenous TFs are measured, whereas the TRANS assay evaluates changes in activities of exogenous, chimeric NR-Gal4 proteins. […] At the end of 24 hour incubation, total RNA was isolated using TriZol reagent (Invitrogen). The isolated RNA is then reverse-transcribed using oligo(dT) primer and Mo-MLV reverse transcriptase (Invitrogen) with DNAse I (Ambion) treatment for 30 min. The one-tenth of the produced cDNA was amplified by PCR using Taq DNA polymerase (Invitrogen) and two reporter sequence-specific primers. The PCR products were fluorescently labeled by primer extension with 6-arboxyfluorescein (6-FAM) 5'-labeled reporter sequence-specific primer (2 min at 95 C, 20 s at 68 C and 10 min at 72 C) and these products were digested with 5U of HpaI (New England Biolabs) for 2h at 37 C. The fragments were purified using Qiaquick PCR columns (Qiagen), analyzed on an ABI 3130xL genetic analyzer (Applied Biosystems) with peak positions identified by using a set of X-rhodamine (ROX)-labeled MapMarker1000 molecular weight standards (BioVentures). The raw capillary electrophoresis data was processed using Attagraph software (Attagene).

outcome, inactive:
CN(C)C(=S)SC(=S)N(C)C
CC(C)(C)c1ccc(C(=O)O)cc1
[Cl][Au]([Cl])[Cl]
N[C@@H](Cc1cc(I)c(Oc2cc(I)c(O)c(I)c2)c(I)c1)C(=O)O
C1=CC2C3C=CC(C3)C2C1 (stereo not given)
O=C1OC(=O)c2c(Cl)c(Cl)c(Cl)c(Cl)c21
C[C@H]1C[C@@H](O)CC(C)(C)C1
CC1C2CC(CC2C2CCCC(O)C2)C1(C)C (stereo not given)
CC(C)CCCCCCCCCCCCCCC(=O)O
CCOc1ccc(NC(=O)CC(C)=O)cc1
CS(C)=O
CCOC(=O)[C@@H](C)Oc1ccc(Oc2nc3ccc(Cl)cc3o2)cc1
CCCCCC(C)=O
CCOC(=O)C(C#N)=C(c1ccccc1)c1ccccc1
CC(C)(C)CC(C)(C)c1ccc(OCCOCC[N+](C)(C)Cc2ccccc2)cc1
O=C1OC2(c3ccccc31)c1ccc(O)c(Br)c1Oc1c2ccc(O)c1Br
C=C(C)C(=O)OCCOC1CC2CC1C1C=CCC21 (stereo not given)
c1ccc(Oc2ccccc2)cc1
c1ccc2[nH]cnc2c1
Cc1c(Cl)cccc1[N+](=O)[O-]
Cc1ncc[nH]1
O=C1c2ccccc2C(=O)c2c(O)ccc(O)c21
NC1CCCCC1N (stereo not given)
COc1cc(CCC(C)=O)ccc1O
CC(C)c1ccccc1O
Oc1ccc2cc(SSc3ccc4cc(O)ccc4c3)ccc2c1
O=[N+]([O-])c1ccc(O)cc1C(F)(F)F
CC[N+](C)(CC)CC
N#Cc1ccc(CC(=O)c2cccc(C(F)(F)F)c2)cc1
C=CC(=O)OCCCC
CCOC(=O)c1ccc(N)cc1
CCCC(=O)C(CC)Sc1ccoc1C (stereo not given)
CC(C)(N=C=O)c1cccc(C(C)(C)N=C=O)c1
C[Si]1(C)O[Si](C)(C)O[Si](C)(C)O1
COC(=O)c1cccnc1
CC(C)OCCO
CCCC(=O)c1ccccc1
Cc1ccc(S(N)(=O)=O)cc1
CCc1ccc(O)cc1
OCCCCC(O)CO (stereo not given)
